High-throughput results: PubChem BioAssay, National Center for Advancing Translational Sciences (NCATS)
HP1b chromo inh – HTS for Inhibitors of HP1-beta Chromodomain Interactions with Methylated Histone Tails. Chromobox protein homolog 1 (Homo sapiens), P83916. AlphaScreen HP1-beta / biotin-H3K9me3 peptide binding. Potency, µM (highest dose often 114 µM), hits mostly inhibitors. actives 0.56% (n = 390,000); further: nearly all actives have a fitted effect of over 70% in size
Target sequence (P83916 whole entry, looked up): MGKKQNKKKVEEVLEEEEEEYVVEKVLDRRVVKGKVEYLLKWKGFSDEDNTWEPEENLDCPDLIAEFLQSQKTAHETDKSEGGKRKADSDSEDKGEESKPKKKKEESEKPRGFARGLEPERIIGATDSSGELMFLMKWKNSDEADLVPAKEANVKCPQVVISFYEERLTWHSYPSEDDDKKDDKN
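Compound inhibition of the preformed complex between 50 nM HP1-beta and 50 nM biotinylated H3K9me3 peptide was read by AlphaScreen. Buffer was PBS pH 7.4 with 0.01% Tween-20. Incubations ran 30 min at room temperature, with 10 ug/mL donor/acceptor beads.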
G9a block – qHTS Assay for Inhibitors of Histone Lysine Methyltransferase G9a; AID 504332, 2011; Histone-lysine N-methyltransferase EHMT2 (Homo sapiens), Q96KQ7; Potency, µM (highest dose often 102 µM), usual class: inhibitors; actives 8.8% (n = 350,000); G9a H3K9 monomethylation, AlphaScreen, 2 h; further: nearly all actives have a fitted effect of over 75% in size
Target sequence (Q96KQ7 913-1193 limits assumed): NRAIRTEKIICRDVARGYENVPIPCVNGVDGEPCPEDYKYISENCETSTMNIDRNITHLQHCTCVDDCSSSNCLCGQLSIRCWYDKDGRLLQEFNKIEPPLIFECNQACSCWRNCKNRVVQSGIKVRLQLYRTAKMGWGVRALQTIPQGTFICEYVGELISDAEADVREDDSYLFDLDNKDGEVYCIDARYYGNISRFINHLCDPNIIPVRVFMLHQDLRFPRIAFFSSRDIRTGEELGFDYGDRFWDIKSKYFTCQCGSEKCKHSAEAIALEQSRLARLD
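AlphaScreen read-out: biotin-H3K9 peptide (500 nM) methylation by 20 nM enzyme with 20 uM SAM, 2 h at room temperature after 15 min compound preincubation; anti-monomethyl H3K9 antibody plus donor/acceptor beads, 10 min dark.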
BAZ2B inh – qHTS Assay for Inhibitors of BAZ2B | actives 4.4% (n = 360,000) | Bromodomain adjacent to zinc finger domain protein 2B (Homo sapiens), Q9UIF8 | Potency, µM (highest dose often 114 µM), hits mostly inhibitors | AlphaScreen BAZ2B-H3K14Ac peptide displacement | AID 504333, 2011; further: nearly all actives have a fitted effect of over 60% in size
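AlphaScreen displacement: compounds (up to 110uM) incubated 30 min at room temperature with a preformed 50 nM BAZ2B/50 nM biotinylated H3K14Ac peptide complex in PBS pH 7.4 with Tween-20. Donor and acceptor beads at 10 ug/mL final added, 20 min light-protected before reading.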
L3MBTL1 block – qHTS Assay for the Inhibitors of L3MBTL1; actives 0.66% (n = 230,000); Potency, µM (titrated, usually from 57.1 µM), actives largely listed as inhibitors; AlphaScreen L3MBTL1–H3K9me1 peptide binding; further: nearly all actives have a fitted effect of over 60% in size
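First, the protein-peptide complex forms for 30 min at room temperature (L3MBTL1 50 nM, biotinylated H3K9me1 peptide 75 nM). Next, compounds are pin-transferred and incubated 30 min. Finally, AlphaScreen beads are added and read after 30 min.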
JMJD2A Tudor – qHTS Assay for Inhibitors of JMJD2A-Tudor Domain. AlphaScreen JMJD2A-Tudor / H3K4me3 peptide binding. Potency, µM (top dose mostly 114 µM), usual class: inhibitors. actives 4.4% (n = 390,000). AID 504339, 2011; further: nearly all actives have a fitted effect of over 50% in size
Hits are given with their value; – = inactive; ? = inconclusive; · = no result shown; [ ] = remark or other dose. Sampled rows, rich in hits. Any-hit rate of the full collection: about 11%. The call rests on the fitted dose curve; in most records, active means well fitted inhibition curve with a large enough effect; inconclusive means small, poorly fitted or top-dose-only effect; inactive means no such curve, though single readings can be large or run the other way.

SMILES | HP1b chromo inh | G9a block | BAZ2B inh | L3MBTL1 block | JMJD2A Tudor
Cc1cccc(CSc2nc3c(c(=O)[nH]2)C(c2cccc(O)c2)CC(=O)N3)c1 (configuration not stated) | – | ? | – | · | ?
CCOC(=O)C1=C(C)Nc2nc(SCC)nn2C1c1ccc(OC)cc1 (configuration not stated) | – | –[12.7 µM] | – | · | –
CCOC(=O)c1cnc2c(-c3ccc(F)cc3)cnn2c1C(F)(F)F | – | –[12.7 µM] | – | – | 35µM
CCS(=O)(=O)N1CCc2cc(C(=O)N3CCN(c4ccc(OC)cc4)CC3)ccc21 | – | ? | ? | · | ?
CCN(CC)CCNC(=O)c1ccc(NC(=O)c2cc(-c3ccco3)nc3ccccc23)cc1 | – | 31.6µM | 31.6µM | · | ?
CC1CCN(c2nc3ccc(C(=O)N4CCN(Cc5ccc6c(c5)OCO6)CC4)cc3s2)CC1 | – | 28.2µM | ? | · | ?
COc1ccc(NCC(=O)N/N=C/C=C\c2ccccc2)cc1 | – | 28µM | ? | ? | ?
O=C(O)c1ccc(Cl)c(S(=O)(=O)Nc2ccc(S(=O)(=O)N3CCCC3)cc2)c1 | – | · | · | – | –
O=S(=O)(c1cccc(Cl)c1)N1CCN(c2nc(-c3cccs3)nc3ccccc23)CC1 | – | · | · | · | –
C=CCn1c(C)cc(-c2csc(N)n2)c1C | ? | ? | 50µM | · | 40µM
O=c1cc(CN2CCN(Cc3ccccc3)CC2)c2cc3c(cc2o1)CCC3 | – | ? | – | · | –
CC(=O)c1ccc2c(c1)C1C=CCC1C(C(=O)O)N2 (configuration not stated) | 20µM | –[12.7 µM] | 6.3µM | 1.3µM | 6.3µM
Cc1occc1-c1nnc(SCC(=O)NCC2CCCO2)n1C (configuration not stated) | – | – | – | – | 56.2µM
Cc1ccc(-n2[nH]c(C)c(C=Nc3ccc(S(=O)(=O)Nc4nccs4)cc3)c2=O)cc1C | – | – | ? | – | –
COc1cc(Cl)c(C)cc1NC(=O)CSCc1nc(-c2ccc(OC)c(OC)c2)no1 | – | – | – | · | –
CC(/C=N/n1c(-c2ccco2)n[nH]c1=S)=C\c1ccco1 | ? | 1.4µM | ? | – | 45µM
CC(=O)c1cccc(NC(=O)CN2CCc3cc4c(cc3C2)OCCCO4)c1 | – | – | – | – | –
COc1ccc(CCNC(=O)C2CCN(C(=O)c3ccc(Br)cc3)CC2)cc1 | – | –[0.501 µM] | – | –[2.29 µM] | ?
CCN(Cc1ccccc1)c1ccc(N=Nc2nn(C)c(C)c2[N+](=O)[O-])cc1 | ? | 10µM | 8.9µM | 16µM | 6.3µM
N#Cc1c(-c2ccccc2)nc(SCC(=O)N(c2ccccc2)c2ccccc2)[nH]c1=O | – | ? | – | – | –
COc1cccc(OC)c1C(=O)N1CCN(Cc2ccc3c(c2)OCO3)CC1 | 44.7µM | 14.1µM | 50.1µM | – | 5.01µM
CS(=O)(=O)c1ccc(N)c(SSc2cc(S(C)(=O)=O)ccc2N)c1 | ? | ? | 35µM | – | 1.4µM
O=[N+]([O-])c1ccc(N=Nc2ccc(O)cc2O)cc1 | – | 40µM | 32µM | · | –
CCOc1ccc(-n2cc(-c3ccc(OC)c(OC)c3)[nH]c2=S)cc1 | ? | 2.5µM | · | · | 11µM
O=C(NNc1ccc(C2CCCCC2)cc1)C(O)(c1ccccc1)c1cccs1 (configuration not stated) | – | –[0.501 µM] | 50.1µM | – | –
SMILES | HP1b chromo inh | G9a block | BAZ2B inh | L3MBTL1 block | JMJD2A Tudor
Cc1ccc(-n2c(N)c(C(=O)NCc3cccnc3)sc2=S)cc1 | ? | 10µM | – | – | –
CCOC(=O)C1CCN(Cc2c(O)ccc3ccccc23)CC1 | – | 3.5µM | – | – | –
Nc1ccc2c(c1)Cc1c(F)cccc1-2 | – | · | · | · | –
Cc1cccc(NC(=S)NN2CCN(C)CC2)c1 | – | 56.2µM | – | · | –
CC1=C(C(=O)OCCBr)C(c2cccc3ccccc23)NC(=O)N1 (configuration not stated) | – | 79µM | – | · | –
Cc1ccc(Cl)cc1N(C)C(=O)c1sc2nc3n(c(=O)c2c1C)CCCC3 | – | 13µM | ? | · | –
COC(=O)Cc1n[nH]c(=O)c2ccccc12 | – | –[12.7 µM] | – | · | –
Cc1ccc([N+](=O)[O-])cc1S(=O)(=O)NCCc1c(C)[nH]c2c(C)cccc12 | ? | – | – | – | –
CNCCN(C)c1nc(-c2cccs2)nc2ccccc12 | – | · | · | · | –
COc1ccc(S(=O)(=O)Oc2ccccc2C(=S)N2CCOCC2)cc1 | · | 25µM | – | · | ·
Cc1ccccc1CC(=O)Nc1sc(C(C)C)cc1C(=O)N1CCOCC1 | – | – | – | · | –
COc1ccc(COC(=O)c2cccc(S(=O)(=O)N3CCN(C(C)=O)CC3)c2)cc1F | – | –[0.501 µM] | – | – | –
COc1cc(C(=O)OCC(=O)Nc2ccc(N3CCOCC3)cc2)ccc1OCC(C)C | – | 6.3µM | – | – | –
COc1ccc(CCNCC(O)COc2cccc(Br)c2)cc1OC (configuration not stated) | ? | · | 50.1µM | · | 1µM
COc1ccc(N2CCN(CC(O)COc3ccccc3C(C)(C)C)CC2)cc1 (configuration not stated) | 20µM | 11µM | 32µM | · | 22µM
Cn1ccc(-c2cc(C(=O)O)c3ccccc3n2)n1 | – | 50µM | ? | – | –
O=c1cc(-c2ccccc2)cc(-c2ccccc2)n1CCCO | – | –[2.33 µM] | – | – | –
CN1CCc2c1nc1ccccc1c2N (tested in a mixture with another compound) | – | 79.4µM | – | · | –
c1ccc(OCCCN2CCCC2)cc1 | – | 3.16µM | 79.4µM | · | 2.82µM
COCCn1c(SCC(=O)Nc2cc(C)on2)nnc1C(C)C | – | – | – | · | –
COc1ccc(N2CCN(CCC(=O)c3ccc4ccccc4c3)CC2)cc1 | – | 10µM | ? | · | ?
CCOc1ccc(C(=O)NC2CC(=O)N(c3ccc(C)cc3)C2)cc1OCC (configuration not stated) | – | – | – | · | –
O=C(O)c1cc(N/N=C/c2c[nH]c3ccccc23)ccc1Cl | – | 45µM | ? | · | ?
COc1cc(C(=S)N2CCOCC2)ccc1OC(=O)c1ccccc1C | – | · | ? | – | –
CC(=O)Oc1ccc(N2C(=O)[C@@H]3[C@H](C2=O)[C@H]2c4ccccc4C=NN2[C@@H]3C(C)=O)cc1 | – | ? | – | – | –
